In all, about 310,000 compounds went through this assay and about 14,000 (4.5%) showed an effect of 50% or more. The effect is printed as a negative number. For the sample, strong results were picked, then their nearest neighbours and some compounds at random.
Target: human ether-à-go-go-related gene (hERG) potassium channel (human, UniProt Q12809)
Experiment: primary screen, population patch clamp on CHO cells stably expressing hERG; higher = less effect of the substance
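Also: peak tail current of the secondary pulse compared with the same well before compound.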

Chain of human ether-à-go-go-related gene (hERG) potassium channel (Q12809 whole entry, looked up): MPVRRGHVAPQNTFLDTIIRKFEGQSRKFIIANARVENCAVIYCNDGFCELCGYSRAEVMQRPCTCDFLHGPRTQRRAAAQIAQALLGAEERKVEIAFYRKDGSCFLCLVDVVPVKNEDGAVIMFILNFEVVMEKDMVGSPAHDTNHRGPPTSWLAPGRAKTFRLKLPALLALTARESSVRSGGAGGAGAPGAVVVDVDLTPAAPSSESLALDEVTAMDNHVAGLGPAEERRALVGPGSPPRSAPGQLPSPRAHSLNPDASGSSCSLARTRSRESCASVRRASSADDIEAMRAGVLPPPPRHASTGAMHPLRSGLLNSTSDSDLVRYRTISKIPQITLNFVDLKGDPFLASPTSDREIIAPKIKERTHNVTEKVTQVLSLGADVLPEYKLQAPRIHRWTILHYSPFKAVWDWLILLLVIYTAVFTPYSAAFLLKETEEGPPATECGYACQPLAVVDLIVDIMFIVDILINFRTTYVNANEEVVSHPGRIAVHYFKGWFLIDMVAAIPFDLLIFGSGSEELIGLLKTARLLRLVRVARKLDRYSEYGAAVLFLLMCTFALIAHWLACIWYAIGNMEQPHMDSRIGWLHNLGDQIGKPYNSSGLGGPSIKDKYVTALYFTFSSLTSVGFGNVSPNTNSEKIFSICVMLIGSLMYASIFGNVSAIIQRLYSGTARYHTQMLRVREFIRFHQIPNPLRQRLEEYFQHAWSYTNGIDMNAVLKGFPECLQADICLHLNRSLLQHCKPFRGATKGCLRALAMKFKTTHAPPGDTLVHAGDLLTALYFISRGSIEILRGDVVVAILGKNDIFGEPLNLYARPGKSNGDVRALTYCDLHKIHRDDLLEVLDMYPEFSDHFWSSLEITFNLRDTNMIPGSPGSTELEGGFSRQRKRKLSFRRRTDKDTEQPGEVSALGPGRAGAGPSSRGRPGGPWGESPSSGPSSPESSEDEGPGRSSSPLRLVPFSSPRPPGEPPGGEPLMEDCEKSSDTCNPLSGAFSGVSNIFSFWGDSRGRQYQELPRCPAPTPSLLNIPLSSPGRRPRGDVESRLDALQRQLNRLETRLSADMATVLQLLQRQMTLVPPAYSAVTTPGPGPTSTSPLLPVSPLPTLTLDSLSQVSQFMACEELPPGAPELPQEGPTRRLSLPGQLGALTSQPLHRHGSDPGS

SMILES	hERG current change (%, negative = inhibition) at 10uM [%]
O=C(CN(Cc1ccccc1)S(=O)(=O)c1ccccc1)NC1CC1	-3.03
CCOc1ccccc1NC(=O)c1ccc2c(=O)n3c(nc2c1)CCCCC3	-58.6
CN(Cc1cn[nH]c1-c1cc2ccccc2o1)CC1CCOCC1	-66.4
CCCCSc1cc(C)nc(N)n1	-1.73
Cc1ccc2c(c1)N(CCCC(=O)NCCC1=CCCCC1)C(=O)CO2	-9.81
COc1cc(C2C(C#N)=C(N)Oc3cc(O)ccc32)cc(OC)c1OC (stereo not drawn)	4.91
Cc1ccc(/C=C2/Sc3ccc(C(=O)N4CCC5(CC4)OCCO5)cc3NC2=O)cc1	16.1
COc1ccc(-n2cccc2C=O)cc1	16.7
O=C(COc1ccc(F)cc1)N(Cc1cccs1)C1CCS(=O)(=O)C1 (stereo not drawn)	-33.4
Cl.Fc1ccc(C(OCCN2CCCC2)c2ccc(F)cc2)cc1	-71.3
COc1ccc(C(=O)C2CCCN(C(=O)CCc3ccccn3)C2)c(C)c1 (stereo not drawn)	-14.7
Cn1nc(-c2ccccc2)cc1NC(=O)c1cccs1	5.18
CN(C)S(=O)(=O)c1ccc(N2CCCC2)c(C(=O)Nc2ccccc2Br)c1	-58.3
COC(=O)c1ccc2c(=O)n(Cc3ccc(C(=O)NCCCN4CCC(C)CC4)cc3)c(=S)[nH]c2c1	7.54
Cc1cc(=O)c2ccc3ccccc3c2[nH]1	7.45
O=C(O)c1cn(Cc2ccccc2)c2ccccc2c1=O	-79.3
CNc1ncc(C(=O)c2ccccc2)s1	-1.56
Cn1c(SCC(=O)N/N=C/C=C/c2ccco2)nc2ccccc21	-42.9
O=C(CN1C(=O)NC2(CCCC2)C1=O)N1CCN(S(=O)(=O)c2ccccc2[N+](=O)[O-])CC1	7.61
CCCC(C(=O)O)n1c(O)c(C=C2N=c3ccccc3=N2)sc1=S (stereo not drawn)	6.16
CC(C)Oc1ccccc1OCCN(C)C.O=C(O)C(=O)O	6.22
CN(C)CCCN(C(=O)c1nc2ccccc2s1)c1nc2ccc(F)cc2s1.Cl	4.17
COC(=O)c1cc(Cl)nc2ccccc12	-7.89
CCC(C)(C)c1ccc(OCCCC[n+]2cccc(C)c2C)c(C(C)(C)CC)c1.[Br-]	-75.8
Cc1ccsc1CN(C(=O)c1ccccc1)C1CCS(=O)(=O)C1 (stereo not drawn)	2.16
COc1cc([N+](=O)[O-])cc(/C=N/NC(=O)Cn2cncn2)c1O	5.88
CCN(Cc1ccccc1)C(=O)C1CCN(Cc2ccc(SC)cc2)CC1.O=C(O)C(=O)O	-71.8

SMILES	hERG current change (%, negative = inhibition) at 10uM [%]
O=C(COc1ccc(-c2ccccc2)cc1)N/N=C/c1cccnc1	7.95
COc1ccccc1-n1cnc2cc(NCc3ccco3)ccc21	-20.7
O=C(NCCN1CCc2ccccc2C1)Nc1ccc(F)cc1	-37.5
O=C1/C(=N\S(=O)(=O)c2cccs2)C([n+]2ccc(CCCc3ccccc3)cc2)=C([O-])c2ccccc21	-70.5
COc1ccc(S(=O)(=O)NCc2cccnc2)cc1NC(=O)c1ccccc1	-3.99
CCOC(=O)CNC(c1ccccc1)c1cc(Br)ccc1NC(=O)CCN1CCOCC1 (stereo not drawn)	-68
O=C(O)CN1C(=O)CSc2ccccc21	-30.6
Clc1ccc(/C=N/c2c(-c3ccc(Cl)cc3)nc3n2CCS3)cc1	1.1
Cn1c(-c2ccccc2)c[n+]2c1CCCCC2.[Br-]	-0.399
COc1ccc(CN2C(=O)C(C)S/C2=N/N=C/c2ccco2)cc1 (stereo not drawn)	6.37
COc1ccc2cc(C(=O)C3CCCN(C(=O)/C=C/c4ccccn4)C3)ccc2c1 (stereo not drawn)	-18.3
CCCC(=O)Nc1ccc2c(c1)nc1n2CCOC1	6.13
c1ccc(Cn2nnnc2CN2CCN(Cc3ccc4c(c3)OCO4)CC2)cc1	-61.1
CCOc1ccc(C(C)=O)cc1N1C(=O)C2C3C=CC(C3)C2C1=O (stereo not drawn)	8.85
Cc1cc(C)cc(C(=O)NC(CC(N)=O)c2ccc(NCC3CC3)c([N+](=O)[O-])c2)c1 (stereo not drawn)	-30.4
CC(C)(C)NC(=O)CCCSc1nc2ccccc2s1	-24.4
O=C(NCC(=O)N1CCOCC1)c1ccc(Br)o1	17.4
CCOC(=O)c1c(NC(=O)C(C)N2CCN(C(=O)c3ccco3)CC2)sc2c1CCCC2 (stereo not drawn)	-56.1
CC1(C)CC(=O)c2cc(OCC(=O)NCCN3CCCc4ccccc43)ccc2O1	-47.5
CCCNC(=O)c1onc(CSc2nc3ccccc3[nH]2)c1C(=O)NCCC	-35.7
Cc1ccc(C(=O)Nc2ccc(S(=O)(=O)N3CCOCC3)cc2)cc1Br	3.46
O=C(Cc1ccccc1)N1CCN(C/C=C/c2ccccc2)CC1	-19.5
CCN(CC)C(=O)c1ccc(NC(=O)c2ccc(N3CCCC3=O)cc2)cc1	5.47
CCC(C)Nc1nc2c(c(=O)n(C)c(=O)n2C)n1Cc1ccc(Cl)cc1 (stereo not drawn)	-7.45
O=C(COC(=O)c1cc(S(=O)(=O)N2CCOCC2)ccc1F)Nc1ccc(Cl)cn1	-37.4
CCN(CCNCC(O)COCc1ccc(Cl)cc1)c1cccc(C)c1.O=C(O)C(=O)O (stereo not drawn)	-18.2
O=C(c1ccccc1)n1ccn(-c2ccccc2)c1=S	-14.9

From article PMC4336329 (PLoS ONE, 2015)
